Assay results taken from PubChem BioAssay AID435006 (Sanford-Burnham Center for Chemical Genomics, 2010).
Out of some 1,300 compounds screened, about 1,100 (85%) were called active. So high a share suggests a set chosen from earlier hits. A selection follows. Values without a mark were called inactive. Cut-off read from the data, not from the text of the source: active = inhibition above about 48%; inactive = the rest.

Assay: yeast-expressed human NALP3 blockade – luminescence, single concentration, confirmation (AID 435006)
Settings: yeast expressing human NALP3, luminescence; at 10 µM; active compounds read high

**Q.** With `CC(C)C(=O)N1CCN(CCN=CC2=C(O)CC(c3ccco3)CC2=O)CC1` (centres undefined) as the molecule, how does the inhibition read?
**A.** 74.3% (active)

**Q.** For `O=C(CCCN1C(=O)/C(=C\c2ccco2)SC1=S)Nc1cccc2ccccc12`, which inhibition is on record?
**A.** 52.9% (active)

**Q.** With `Cc1cc(C)c(/C=C2\C(=O)Nc3ccccc32)[nH]1` as the molecule, how does the inhibition read?
**A.** 51.8% (active)

**Q.** Which inhibition does the source give for `CCSc1nc2sc3c(c2c(=O)n1-c1ccc(C)cc1)CCN(C)C3` here?
**A.** 69.4% (active)

**Q.** Which inhibition does the source give for `CC(=NCc1ccc2c(c1)OCO2)C1=C(O)c2ccccc2C1=O` here?
**A.** 67.5% (active)

**Q.** For `Cc1c(C(=O)N2CCCc3ccccc32)oc2ccccc12`, which inhibition is on record?
**A.** 47.6%

**Q.** With `COc1ccc(OCc2nnc3n2N=C(c2ccccc2)C(CC(=O)O)S3)cc1` (centres undefined) as the molecule, how does the inhibition read?
**A.** 16.8%

**Q.** With `C[C@@H]1C[C@@H]2O[C@H]2/C=C\C=C\C(=O)Cc2c(Cl)c(O)cc(O)c2C(=O)O1` as the molecule, how does the inhibition read?
**A.** 72.4% (active)

**Q.** With `CC(C)(c1ccccc1)c1ccc(OCCN)cc1` as the molecule, how does the inhibition read?
**A.** 71.8% (active)

**Q.** With `Cc1cc(C)nc(NC(=O)Nc2ccccc2C(F)(F)F)n1` as the molecule, how does the inhibition read?
**A.** 68.8% (active)

**Q.** With `O=C(Nc1ccccc1)c1cc2ccccc2[nH]1` as the molecule, how does the inhibition read?
**A.** 73.6% (active)

**Q.** Which inhibition does the source give for `O=C(Nc1ccccc1Cl)/C(Cl)=C(\Cl)S(=O)c1ccccc1` (centres undefined) here?
**A.** 64.3% (active)

**Q.** Which inhibition does the source give for `COc1cc(N2C(=O)CSC2=S)cc(OC)c1OC` here?
**A.** 58.7% (active)

**Q.** Which inhibition does the source give for `O=[N+]([O-])/C=C/c1ccc2c(ccn2Cc2ccccc2)c1` here?
**A.** 78.7% (active)

**Q.** With `O=C(COc1ccccc1F)Nc1nc(-c2ccccn2)cs1` as the molecule, how does the inhibition read?
**A.** 55.5% (active)

**Q.** For `O=C(Nc1ccc2oc(-c3ccccc3F)nc2c1)c1ccco1`, which inhibition is on record?
**A.** 82.2% (active)

**Q.** For `O=C(Oc1c(-c2ccco2)oc2ccccc2c1=O)c1cccnc1`, which inhibition is on record?
**A.** 78.3% (active)

**Q.** For `CCCNc1ncnc2sc(C)c(C)c12`, which inhibition is on record?
**A.** 60.5% (active)

**Q.** With `CN(C)c1ccnc2sc(C(=O)c3ccccc3)c(N)c12` as the molecule, how does the inhibition read?
**A.** 68% (active)

**Q.** For `Nc1c(-c2cccc(Cl)c2)cnn1-c1cccc([N+](=O)[O-])c1`, which inhibition is on record?
**A.** 61.2% (active)

**Q.** Which inhibition does the source give for `Cc1csc(NC(=S)Nc2cccc(Cl)c2)n1` here?
**A.** -12%

**Q.** With `Cc1ccnc(Nc2nc3ccccc3s2)n1` as the molecule, how does the inhibition read?
**A.** 73% (active)

**Q.** Which inhibition does the source give for `CC1(C)CCSC(/C=C/c2ccccc2)=N1` here?
**A.** 87.4% (active)

**Q.** With `COc1ccccc1C(=O)Nc1ccc(NC(=O)c2ccco2)c(C)c1` as the molecule, how does the inhibition read?
**A.** 60.8% (active)

**Q.** For `Cc1ccc(OCc2nc3ccccc3n2C)cc1`, which inhibition is on record?
**A.** 78.3% (active)

**Q.** Which inhibition does the source give for `Oc1ccc(Br)cc1/C=N/Nc1ccccn1` here?
**A.** 66.3% (active)

**Q.** Which inhibition does the source give for `N#Cc1nc(COc2ccc(Cl)cc2)oc1N1CCCC1` here?
**A.** 30.3%

**Q.** For `CCN(CC)c1ccc(/C=N/Nc2nc(C)cc(C)n2)c(O)c1`, which inhibition is on record?
**A.** 40.4%

**Q.** Which inhibition does the source give for `Oc1c(Cl)cc(Cl)c(Cl)c1Cc1c(O)c(Cl)cc(Cl)c1Cl` here?
**A.** 99% (active)

**Q.** For `O=C(Nc1ccc(Oc2ccccc2)cc1)c1ccco1`, which inhibition is on record?
**A.** 44.5%

**Q.** With `COc1cccc(/C=N/Nc2cc(C)nc(-c3ccccc3O)n2)c1O` as the molecule, how does the inhibition read?
**A.** 25.5%

**Q.** With `CCc1cc(C(=O)Nc2nnc(C3CC3)s2)sc1C` as the molecule, how does the inhibition read?
**A.** 60.8% (active)

**Q.** With `Cc1cc(C(=O)COc2ccc(Br)cc2F)c(C)n1C1CC1` as the molecule, how does the inhibition read?
**A.** 54.5% (active)

**Q.** Which inhibition does the source give for `CC(C)n1c(COc2ccccc2)nc2ccccc21` here?
**A.** 70% (active)

**Q.** For `CN=C1C=C/C(=N/N=c2\ccn(O)cc2C)C=C1C`, which inhibition is on record?
**A.** 57.2% (active)

**Q.** With `Cc1ccc(O)c(NC(=O)c2cc(-c3ccco3)on2)c1` as the molecule, how does the inhibition read?
**A.** 76% (active)

**Q.** Which inhibition does the source give for `CCCN(CC1CC1)C(=S)NC(=O)c1ccccc1Br` here?
**A.** 47.1% (active)

**Q.** With `Cn1c(=NC(=O)c2ccco2)sc2cccc(F)c21` as the molecule, how does the inhibition read?
**A.** 60.5% (active)

**Q.** With `COc1ccccc1OCc1nc2ccccc2s1` as the molecule, how does the inhibition read?
**A.** 47.1% (active)

**Q.** For `Cc1cccc(NC(=S)NC(=O)c2ccc(Br)o2)c1`, which inhibition is on record?
**A.** 63.5% (active)

**Q.** Which inhibition does the source give for `CCOC(=O)c1c(C)[nH]c(C(=O)COc2ccc3c(c2)OCO3)c1C` here?
**A.** 47%

**Q.** With `CC(=O)[C@@]12O[C@@H]1C[C@H]1[C@@H]3CC[C@H]4C[C@@H](O)CC[C@]4(C)[C@H]3CC[C@@]12C` as the molecule, how does the inhibition read?
**A.** 71.5% (active)

**Q.** Which inhibition does the source give for `Cc1ccc2cccc(S(=O)(=O)N3CCN(c4ccccc4F)CC3)c2n1` here?
**A.** 65.9% (active)

**Q.** With `O=C(NCc1ccc2c(c1)OCO2)c1c(O)nc2sccn2c1=O` as the molecule, how does the inhibition read?
**A.** 75.2% (active)

**Q.** For `Cc1ccc(OCc2nc(C#N)c(N3CCCC3)o2)cc1`, which inhibition is on record?
**A.** 48.9% (active)

**Q.** With `Cn1c(=O)c(C(=O)Nc2ncccn2)c(O)c2ccccc21` as the molecule, how does the inhibition read?
**A.** 60.5% (active)

**Q.** With `Cc1ccc(CSc2nsc(C)c2C#N)cc1` as the molecule, how does the inhibition read?
**A.** 56.3% (active)

**Q.** Which inhibition does the source give for `CCCCCCC12CCC(C(=O)O)(CC1)CC2` here?
**A.** 66.8% (active)

**Q.** For `CC(C)Sc1ncnc2c1cnn2-c1ccccc1`, which inhibition is on record?
**A.** 48.7% (active)

**Q.** Which inhibition does the source give for `Fc1ccccc1-c1cc2cc3c(cc2cn1)OCO3` here?
**A.** 51.1% (active)

**Q.** Which inhibition does the source give for `CC(C)C(=O)Nc1ccc2c(c1)oc1ccccc12` here?
**A.** 2.95%

**Q.** With `CCc1noc(C)c1C(=O)Nc1nc2ccc(OC)cc2s1` as the molecule, how does the inhibition read?
**A.** 78.5% (active)

**Q.** Which inhibition does the source give for `Cc1ccc(-c2nn(C(C)(C)C)c3ncnc(N)c23)cc1` here?
**A.** 86.7% (active)

**Q.** For `CCCc1nc2c(c(=O)c3ccccc3n2C)c(=O)n1C1CCCCCC1`, which inhibition is on record?
**A.** 30.2%

**Q.** For `O=C(CSc1ccc(-c2ccc(-n3cccn3)cc2)nn1)Nc1ccc([N+](=O)[O-])cc1`, which inhibition is on record?
**A.** 41%

**Q.** For `O=C1C=C(c2ccc(Cl)cc2)C(=O)N1Nc1ccccc1`, which inhibition is on record?
**A.** 55% (active)

**Q.** Which inhibition does the source give for `O=C1CSC(=S)N1c1ccc(O)cc1` here?
**A.** 83.8% (active)

**Q.** Which inhibition does the source give for `O=[N+]([O-])c1c(NCCO)cc(Sc2nc3ccccc3s2)c2nonc12` here?
**A.** 62.6% (active)

**Q.** For `COCCCNC(=O)/C=C/c1ccc(OCc2c(F)cccc2Cl)cc1`, which inhibition is on record?
**A.** 27.1%

**Q.** With `N#Cc1nc(Cc2ccccc2)oc1NCCc1ccccc1` as the molecule, how does the inhibition read?
**A.** 48.6% (active)

**Q.** With `CC1CC2=C(CC1/C=N/NC(N)=S)C(C)(C)CCC2` (centres undefined) as the molecule, how does the inhibition read?
**A.** -1.3%

**Q.** Which inhibition does the source give for `O=C(CSc1ncnc2c1oc1ccccc12)NC1CCCC1` here?
**A.** 67.6% (active)

**Q.** With `O=C(CC(O)(C(F)(F)F)C(F)(F)F)Nc1ccc(Cl)c(Cl)c1` as the molecule, how does the inhibition read?
**A.** 97.9% (active)

**Q.** Which inhibition does the source give for `O=[N+]([O-])c1cccc(/C=N/Nc2ncc(Br)cn2)c1` here?
**A.** 72.2% (active)
